Assay results reported in ChEMBL document CHEMBL1961873, “Compounds: GSK PKIS; Assays: Nanosyn kinase panel” (2012).
Several values for one entry are separate records, joined by “and”; a condition that tells them apart may be missing. Identical values can stand only once.

The compounds below were run against T1, Muscle, skeletal receptor tyrosine-protein kinase (Homo sapiens) (UniProt O15146). Conditions: at 0.1 µM.
T1 sequence (whole entry): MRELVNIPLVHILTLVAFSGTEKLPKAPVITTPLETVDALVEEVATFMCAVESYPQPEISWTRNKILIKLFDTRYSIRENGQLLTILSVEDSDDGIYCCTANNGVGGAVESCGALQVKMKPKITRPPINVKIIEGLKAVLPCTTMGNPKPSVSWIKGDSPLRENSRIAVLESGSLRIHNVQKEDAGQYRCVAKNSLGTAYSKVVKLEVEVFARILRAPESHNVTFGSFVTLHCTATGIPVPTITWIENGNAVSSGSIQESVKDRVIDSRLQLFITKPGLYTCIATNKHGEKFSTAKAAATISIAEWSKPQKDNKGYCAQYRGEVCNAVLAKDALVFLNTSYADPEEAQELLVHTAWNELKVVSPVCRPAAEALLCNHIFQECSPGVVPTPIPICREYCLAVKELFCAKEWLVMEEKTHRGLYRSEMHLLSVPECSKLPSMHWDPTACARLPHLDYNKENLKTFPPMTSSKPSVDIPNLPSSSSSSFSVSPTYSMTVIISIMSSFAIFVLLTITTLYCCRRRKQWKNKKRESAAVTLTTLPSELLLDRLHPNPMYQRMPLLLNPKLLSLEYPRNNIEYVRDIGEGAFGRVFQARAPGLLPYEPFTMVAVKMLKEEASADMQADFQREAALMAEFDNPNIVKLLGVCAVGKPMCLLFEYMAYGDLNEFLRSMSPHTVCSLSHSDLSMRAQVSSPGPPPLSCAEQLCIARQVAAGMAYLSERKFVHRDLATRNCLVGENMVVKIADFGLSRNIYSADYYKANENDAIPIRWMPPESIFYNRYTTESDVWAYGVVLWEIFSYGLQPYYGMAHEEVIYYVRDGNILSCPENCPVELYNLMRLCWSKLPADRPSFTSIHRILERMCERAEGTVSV
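Further: values are mean inhibition of MuSK from the GSK PKIS kinase screening panel.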

Compound	inhibition
CCS(=O)(=O)c1ccc(OC)c(Nc2ncc(-c3cccc(F)c3)o2)c1	3.58%
CC1(C)CC(n2cnc(-c3ccc(F)cc3)c2-c2ccnc(N)n2)CC(C)(C)N1	0.69%
Fc1ccc(Nc2nccc(-c3c(-c4ccc(C(F)(F)F)cc4)nn4ncccc34)n2)cc1F	2.34%
CCOc1ccc2c(-c3ccnc(Nc4cc(OC)cc(C(F)(F)F)c4)n3)cnn2n1	0.02%
CS(=O)(=O)CCNCc1ccoc1-c1ccc2ncnc(Nc3ccc(OCc4ccccc4)cc3)c2c1	1.36%
Cc1ccc(-c2cc3c(NC(=O)C4CC4)ncnc3o2)cc1	2.65%
O=C(O[C@H]1CN[C@H](C#Cc2cc3ncnc(Nc4ccc(OCc5cccc(F)c5)c(Cl)c4)c3s2)C1)N1CCOCC1	1.77%
COc1ccc(Nc2ncc(-c3ccccc3)o2)cc1OC	2.37%
O=C(O[C@H]1CN[C@H](C#Cc2cc3ncnc(Nc4ccc5c(ccn5Cc5cc(F)ccc5F)c4)c3s2)C1)N1CCOCC1	2.87%
Cc1c2ccc(N(C)c3ccnc(Nc4cccc(S(N)(=O)=O)c4)n3)cc2nn1C	2.38%
OCCCNc1nccc(-c2c(-c3ccc(F)cc3)nn3cc(C(F)(F)F)ccc23)n1	2.96%
O=C(O[C@H]1CN[C@H](C#Cc2cc3ncnc(Nc4ccc5c(cnn5Cc5ccccc5)c4)c3s2)C1)N1CCOCC1	0.92%
CCS(=O)(=O)c1ccc(OC)c(Nc2ncc(-c3cccc(C(C)=O)c3)o2)c1	2.82%
CS(=O)(=O)CCNCc1ccc(-c2ccc3ncnc(Nc4ccc(OCc5ccccc5)cc4)c3c2)o1	2.69%
Cn1c(-c2nonc2N)nc2cnccc21	2.14%
COc1cc2c(cc1Nc1nc(Nc3cccc(F)c3C(N)=O)c3cc[nH]c3n1)N(C(=O)CN1CCN(C(C)C)CC1)CC2	1.22%

Compound	inhibition
Fc1cccc(COc2ccc(Nc3ncncc3C#Cc3ccccc3)cc2Cl)c1	3.76%
CS(=O)(=O)Nc1ccc(-c2ccc3c(NC(=O)C4CC4)n[nH]c3c2)cc1	3.2%
CCCNc1cccc(-n2ncc3c(N/N=C/c4ccncc4)ncnc32)c1	8.51%
Nc1ncnc2occ(-c3ccc(NC(=O)Nc4cc(C(F)(F)F)ccc4F)cc3)c12	87.2% and 84.2%
NS(=O)(=O)c1cccc(N/C=C2\C(=O)Nc3ccccc32)c1	4.44%
COc1cc(N2CCN(C(C)C)CC2)ccc1Nc1nc(Nc2cccc3ncccc23)c2cc[nH]c2n1	5.11%
CN1CCC(C(=O)Nc2n[nH]c3nc(-c4ccc(O)cc4)c(Br)cc23)CC1	2.28% and 1.53%
CCn1c(-c2nonc2N)nc2cncc(C(=O)NCCNC)c21	5.69%
CCN1CCC(C(=O)Nc2n[nH]c3nnc(-c4cccc(F)c4F)cc23)CC1	1.86%
CNC(=O)c1sc(-n2cnc3cc(OC)c(OC)cc32)cc1OCc1ccccc1C(F)(F)F	2.71%
N#Cc1ccc2c(-c3ccnc(NC4CC4)n3)c(-c3ccc(F)cc3)nn2c1	0.58%
COc1ccc2ncn(-c3cc(O[C@H](C)c4ccccc4C(F)(F)F)c(C(N)=O)s3)c2c1	3.55%
c1cnn2ncc(-c3ccnc(NCCCN4CCOCC4)n3)c2c1	2.04%
O=C(Nc1n[nH]c2nnc(-c3cccnc3)cc12)C1CC1	-0.19%
CS(=O)(=O)CCNCc1ccc(-c2ccc3ncnc(Nc4ccc(OCc5cccc(C(F)(F)F)c5)cc4)c3c2)o1	2.66%
